Compound activity from PubChem BioAssay.
VACV Venus inh – qHTS for Stage-Specific Inhibitors of Vaccinia Orthopoxvirus: Venus Reporter Primary qHTS | Vaccinia virus Venus reporter expression, fluorescence | Potency, µM (doses to about 36.5 µM), without a hit: at the highest dose activity change, negative = inhibition, usual class: inhibitors | 330,000 compounds, 0.46% hits | AID 720580, 2013; calls by dose curve; tested in A549 cells; also: potency is read from the fitted curve at half-maximal effect; nearly all actives have a fitted effect of over 30% in size
VACV mCherry inh – qHTS for Stage-Specific Inhibitors of Vaccinia Orthopoxvirus: mCherry Reporter Primary qHTS. Vaccinia virus mCherry reporter infection, fluorescence. Potency, µM (doses to about 36.5 µM), for the others: at the top dose activity change, negative = inhibition, most hits filed as inhibitors. 310,000 compounds, 0.63% hits. AID 720579, 2013; calls by dose curve; tested in A549 cells; also: potency is read from the fitted curve at half-maximal effect; nearly all actives have a fitted effect of over 35% in size
FMDV antiviral – High Throughput Screening for Foot and Mouth Disease Virus Antivirals | FMDV antiviral cell-based qHTS | Potency, µM (doses to about 57.9 µM), without a hit: top-dose activity change, negative = inhibition, usual class: inhibitors | 410,000 compounds, 1.2% hits; calls by dose curve; tested in HEK293T cells; also: read-out not given here; potency is read from the fitted curve at half-maximal effect; nearly all actives have a fitted effect of over 45% in size
HCV inh – qHTS Assay for Inhibitors of Hepatitis C Virus (HCV); 340,000 compounds, 3.4% hits; Potency, µM (doses to about 41.8 µM), without a hit: at the highest dose activity change, negative = inhibition, usual class: inhibitors; Huh7.5.1 HCVcc-Cre infection, luciferase reporter, 44 h; active = well fitted inhibition curve with a large enough effect; inconclusive = small, poorly fitted or top-dose-only effect, or another doubt; inactive = no such curve, though single readings can be large or run the other way; also: potency is read from the fitted curve at half-maximal effect
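After 44 h co-culture of compound, cells and HCVcc-Cre (~0.5 moi), substrate is added for 15 min at room temperature and luciferase measured over 15 sec. Cells were seeded at 1,000/well and pre-cultured 4 h.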
HCMV inh – qHTS Assay for inhibitors of the human cytomegalovirus (HCMV) | activity change, negative = inhibition, % at 57.5 µM | 410,000 compounds, 4.5% hits | HFF cells, HCMV-luciferase reporter, 72 h; active compounds read low; in the data active = activity change below about -60%; inconclusive = no clear call, values can overlap the other calls; inactive = above about -39%
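Screen run at 2 compound doses on HFFs infected with reporter HCMV, MOI 1 PFU/cell. Luciferase activity from cell lysates at 72 h post infection gave inhibition relative to buffer-only and Salinomycin wells.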
Starred values were filed as active, the others as inactive; i = inactive; u = inconclusive; x = not tested or not shown; [ ] = dose if it differs, or a comment. Shown are actives, neighbours in structure and some others; about 7.3% of the full set was active somewhere. % is scaled to controls: 0 for no effect and ±100 for the full control effect.

SMILES	VACV Venus inh	VACV mCherry inh	FMDV antiviral	HCV inh	HCMV inh
O=C(Nc1ccncc1)Nc1cccc(Cl)c1Cl	x	x	u	6.31µM*	-60.7*
Cn1nnnc1Sc1ncnc2scc(-c3ccc(-c4ccccc4)cc3)c12	x	x	u	x	-97.2*
O=S(=O)(Nc1ccc2cn[nH]c2c1)c1ccc(C(F)(F)F)cc1	x	x	8.1%	22.0%	21.1
COc1ccc(C2c3[nH]c4ccc(OC)cc4c3CCN2C(=O)Nc2ccccc2)cc1 (configuration not stated)	-20.6%	u	u	x	-88.5*
O=C(O)C1NCCN(C(=O)c2ccc3c(ccc4ccccc43)c2)C1C(=O)O (configuration not stated)	x	x	-11.7%	x	x
COc1ccc(S(=O)(=O)N2CCCC(C(=O)Nc3cccc(C(C)=O)c3)C2)cc1 (configuration not stated)	-16.9%	x	u	u	-66.2*
OCC(CO)(CO)N=Cc1c(O)ccc2ccccc12	5.0%	-5.5%	-14.0%	x	-6.5
O=C(Nc1ccc(N2CCN(C(=O)c3ccco3)CC2)c(Cl)c1)c1cc2ccccc2o1	15.8µM*	11.2µM*	8.91µM*	3.55µM*	-99.3*
COc1ccc(-c2nc3cnc(N4CCOCC4)nc3n(Cc3cccs3)c2=O)cc1	x	x	-10.3%	x	x
O=C(CSc1nnc(-c2ccccc2Cl)o1)N1CCCc2ccccc21	1.2%	-8.8%	-0.1%	x	-24.8
O=C(Nc1ccccc1Cl)c1ccc([N+](=O)[O-])o1	u	u	-11.0%	u	-100.5*
COc1ccc(/C=N/Nc2nc(N3CCCC3)nc(N3CCCC3)n2)cc1	u	u	-14.7%	u	-16.4
CC(C)c1ccc(C2Sc3ccccc3NC3=C2C(=O)c2ccccc23)cc1 (configuration not stated)	-18.7%	-13.8%	7.94µM*	x	-99.9*
COc1ccc(/C=C/c2c([N+](=O)[O-])c(=O)n(C)c(=O)n2C)cc1OC	-1.7%	-5.0%	x	-9.1%	-32.8
CC(C)CSc1nnc(-c2ccccc2)c(-c2ccccc2)n1	2.7%	-7.5%	-11.2%	x	-17.0
CC(C)N(C(=O)[C@H]1CC(CC(=O)NCCC2=CCCCC2)C(=O)N2CCc3c([nH]c4ccccc34)[C@]12C)C(C)C (some centres not stated)	-11.3%	-12.0%	-23.5%	0.562µM*	-3.3
O=C(NCCc1ccccc1)c1ccc(NC(=O)C2CCCCC2)cc1	-8.6%	i	-3.1%	4.5%	5.7
O=C(NCC1CCCO1)/C(=C\c1cccc([N+](=O)[O-])c1)NC(=O)c1ccccc1 (configuration not stated)	-5.1%	-10.1%	-3.2%	4.9%	20.3
CCN(C(=O)C(C)N1C(=O)/C(=C/c2ccco2)SC1=S)C1CCS(=O)(=O)C1 (configuration not stated)	x	x	-7.1%	14.1µM*	u
Cc1ccc([C@H]2C[C@]34CN(Cc5ccccc5)S(=O)(=O)[C@H]3C[C@H]2O4)cc1	x	x	x	x	-88.4*
Clc1ccccc1C1=Nn2c(nnc2-c2ccncc2)SC1	-13.6%	-27.7%	-25.2%	-1.0%	-76.1*
O=c1oc2ccccc2c2c1nnn2CCO	-12.6%	-21.2%	-11.5%	20.2%	-63.4*
Cc1ccc(-c2csc(N3CCC[C@@H]3C(=O)NCCn3c(-c4ccncc4)nc4ccccc43)n2)cc1	u	u	u	u	-8.4
O=C(Nc1ccc(N2CCOCC2)cc1)c1ccc([N+](=O)[O-])o1	u	11.2µM*	27.1%	u	-103.0*
CCCC(=O)N1CCN(c2ccc(NC(=O)c3cc4ccccc4o3)cc2Cl)CC1	10µM*	x	4.47µM*	2.24µM*	-102.5*
CCc1nc2c(OCc3ccc(Cl)cc3)cccn2c1N(C)C(=O)c1ccccc1F	-11.6%	-21.2%	-20.2%	x	-62.7*
O=C(NCC[C@H]1CC[C@@H](NC(=O)C2CCOCC2)[C@@H](CO)O1)Nc1ccc(Cl)cc1	-4.3%	-18.5%	-12.5%	x	-21.8
